Among the data in PubChem BioAssay are composite z-score and z-score values, retold here.

For assay [1], the system named is Plasmodium falciparum Sir2 (PF13_0152, Sir2A). Briefly: Plasmodium falciparum Sir2A binding compounds – biochemical, small-molecule microarray, 635 nm fluorescence, primary screen (AID 1098).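 Also: score merges spot fluorescence intensity with its signal-to-noise ratio.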 The note with it: fluorescence 635 nm, higher = more signal.
The nature of assay [2]: probe aDKK1 binding to arrayed compounds – biochemical, biotinylated probe, 635/667 nm fluorescence, primary screen (AID 1099).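 Also: score merges 667nm spot fluorescence with signal to noise across triplicate slides.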 The note with it: small-molecule microarray, higher = more signal.
Assay [3] is described as follows: probe aCHRDL2 binding to arrayed compounds – biochemical, biotinylated probe, 635/667 nm fluorescence, primary screen (AID 1100). The following applies: small-molecule microarray, higher = more signal.
Assay [4] is described as follows: change in splice reporter luminescence, either direction, cell-based, HEK293, spliceosome inhibition project, primary screen (AID 1101).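 Also: HEK293 cells carrying a splicing-competent luciferase reporter gene; test concentration not given here.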 The note with it: HEK293 splicing luciferase reporter, 24 h, higher = more signal, called active from +8 up or from −8 down. (In a reporter assay the amount or activity of a reporter protein is the signal.)
Assay [5] deals with Fibroblast growth factor 10 (Homo sapiens) (UniProt O15520). The experiment in a line: compounds binding fibroblast growth factor 10 – biochemical, small-molecule microarray, 635 nm fluorescence, primary screen (AID 1102). The note with it: FGF10 binding, fluorescence 635 nm, higher = more signal.
The test system of assay [6] is glycogen synthase kinase-3 (GSK3A per assay name; protocol says GSK3B). The experiment in a line: compounds binding glycogen synthase kinase-3 – biochemical, small-molecule microarray, 635 nm fluorescence, GSK3A, primary screen (AID 1103). Also: the record names both GSK3A and GSK3B. The note with it: fluorescence 635 nm, higher = more signal.
The target in assay [7] is Epidermal growth factor receptor (Homo sapiens) (UniProt P00533). Briefly: compounds binding epidermal growth factor receptor – biochemical, small-molecule microarray, 635 nm fluorescence, primary screen (AID 1104).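 Also: score merges 667 nm emission intensity with spot signal to noise over triplicate slides.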 The following applies: EGFR binding, higher = more signal.
In assay [8] the target is Follistatin-related protein 3 (Homo sapiens) (UniProt O95633). The experiment in a line: compounds binding follistatin-related protein 3 – biochemical, small-molecule microarray, 635 nm fluorescence, primary screen (AID 1105).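 Also: score merges emission near 667 nm and signal to noise per printed spot across three slides.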 The following applies: FSTL3 binding, higher = more signal.
The target in assay [9] is Dickkopf-related protein 1 (Homo sapiens) (UniProt O94907). The experiment in a line: small molecules binding DKK1 protein – biochemical, small-molecule microarray, 635 nm fluorescence scan, primary screen (AID 1106).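 Also: score merges emission near 667 nm with signal to noise over three replicate slides.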 The note with it: higher = more signal.
Assay [10] deals with Inhibin beta A chain (activin A). Briefly: small molecules binding activin A – biochemical, small-molecule microarray, 635 nm fluorescence scan, primary screen (AID 1107).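 Also: mouse activin A protein probed at 4.33 µg/mL on printed slides; score merges bound-protein fluorescence near 667 nm with spot signal-to-noise.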 The note with it: INHBA, higher = more signal.
The test system of assay [11] is Human papillomavirus type 1a protein E7 (residues 44-93). The experiment in a line: small molecules binding HPV E7 44-93 – biochemical, small-molecule microarray, residues 44-93, 635 nm fluorescence, primary screen (AID 1108).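 Also: E7 fragment applied at 1 µg/mL in TBST for 1 h at 4 C; score combines spot fluorescence with its signal to noise ratio.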 The note with it: fluorescence 635 nm, higher = more signal.
Assay [12] in a line: hepatitis C replication reporter changes, two-sided – Huh7 cells, luciferase reporter, HCV replication inhibitor project, primary screen (AID 1109).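 Also: huh7 hepatoma cells harbouring a luciferase neomycin HCV replicon reporter; luciferase luminescence as measure of HCV replicon replication; test concentration not given here.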 The following applies: Huh7 HCV replicon luciferase reporter, 48 h; higher = more signal.
Assay [13] addresses Left-right determination factor 2 (Homo sapiens) (UniProt O00292). Briefly: small molecules binding LEFTY2 protein – biochemical, small-molecule microarray, 635 nm fluorescence scan, primary screen (AID 1110). The following applies: higher = more signal.
The target in assay [14] is Calmodulin-1 (Homo sapiens) (UniProt P0DP23). The experiment in a line: small molecules binding calmodulin-1 with EGTA – biochemical, small-molecule microarray, Cy5-labelled CALM1, profiling panel (AID 1111).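 Also: labelled calmodulin applied in Tris saline Tween buffer holding calcium plus EGTA and DTT.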 The note with it: Cy5-CALM1 binding fluorescence, higher = more signal.
Assay [15] shares this target. The experiment in a line: small molecules binding Ca-loaded calmodulin-1 – biochemical, small-molecule microarray, Cy5-labelled CALM1, plus calcium, artefact control for SMM control-protein annotation, profiling panel (AID 1112).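 Also: score merges spot fluorescence with signal to noise from triplicate slides.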 The note with it: Cy5-CALM1 binding fluorescence, higher = more signal.
Assay [16] is described as follows: probe aWnt5a binding to arrayed compounds – biochemical, biotinylated probe, 635/667 nm fluorescence, primary screen (AID 1113).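 Also: score merges 667 nm fluorescence intensity with signal-to-noise per printed feature.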 The following applies: small-molecule microarray, higher = more signal.
Assay [17] is described as follows: probe aShh binding to arrayed compounds – biochemical, biotinylated probe, 635/667 nm fluorescence, primary screen (AID 1114).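 Also: probe is biotin-labelled aShh protein from a stem cell growth factor screen; measures binding of labelled protein to compounds printed on the slide; score merges feature fluorescence at 667 nm with signal-to-noise.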 The following applies: small-molecule microarray, higher = more signal.
The nature of assay [18]: probe aNog binding to arrayed compounds – biochemical, biotinylated probe, 635/667 nm fluorescence, primary screen (AID 1115).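 Also: probe is biotinylated aNog protein used at 0.15 µg/mL for 1 h at 4 C; z-score combines 667 nm fluorescence of each spot with its signal to noise.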 The following applies: small-molecule microarray, higher = more signal.
For assay [19], the target named is Torsin-1A-interacting protein 1 (Homo sapiens) (UniProt Q5JTV8). The experiment in a line: compound microarray binding of lysate hLAP1 – cell lysate, small-molecule microarray, COS7 lysate, 635/667 nm fluorescence, primary screen (AID 1116). The note with it: 635 nm fluorescence, higher = more signal.
For assay [20], the target named is Alpha-bungarotoxin (Bungarus multicinctus) (UniProt P60615). The experiment in a line: compounds binding labelled alpha-BTX control protein – biochemical, small-molecule microarray, Alexa647 label, 635/667 nm fluorescence, artefact control for SMM control protein annotation, profiling panel (AID 1117). The following applies: alpha-BTX-A647 binding fluorescence, higher = more signal.

Calls of active or inactive are those of the source.

Sequence of Follistatin-related protein 3 (Homo sapiens) (O95633 whole entry, looked up): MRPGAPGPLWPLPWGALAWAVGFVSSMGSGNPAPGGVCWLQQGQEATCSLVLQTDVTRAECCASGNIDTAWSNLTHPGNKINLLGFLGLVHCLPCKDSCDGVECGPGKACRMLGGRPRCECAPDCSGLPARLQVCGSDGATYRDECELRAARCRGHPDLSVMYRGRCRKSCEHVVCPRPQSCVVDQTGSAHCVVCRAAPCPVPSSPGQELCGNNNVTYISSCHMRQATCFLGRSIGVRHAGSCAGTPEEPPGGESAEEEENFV
Sequence of Fibroblast growth factor 10 (Homo sapiens) (O15520 whole entry, looked up): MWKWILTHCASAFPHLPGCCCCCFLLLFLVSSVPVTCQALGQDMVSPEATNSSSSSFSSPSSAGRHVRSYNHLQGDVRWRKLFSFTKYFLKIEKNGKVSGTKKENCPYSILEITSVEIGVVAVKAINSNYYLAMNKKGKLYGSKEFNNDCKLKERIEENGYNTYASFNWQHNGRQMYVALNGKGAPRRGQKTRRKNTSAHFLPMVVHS
Sequence of Epidermal growth factor receptor (Homo sapiens) (P00533 whole entry, looked up): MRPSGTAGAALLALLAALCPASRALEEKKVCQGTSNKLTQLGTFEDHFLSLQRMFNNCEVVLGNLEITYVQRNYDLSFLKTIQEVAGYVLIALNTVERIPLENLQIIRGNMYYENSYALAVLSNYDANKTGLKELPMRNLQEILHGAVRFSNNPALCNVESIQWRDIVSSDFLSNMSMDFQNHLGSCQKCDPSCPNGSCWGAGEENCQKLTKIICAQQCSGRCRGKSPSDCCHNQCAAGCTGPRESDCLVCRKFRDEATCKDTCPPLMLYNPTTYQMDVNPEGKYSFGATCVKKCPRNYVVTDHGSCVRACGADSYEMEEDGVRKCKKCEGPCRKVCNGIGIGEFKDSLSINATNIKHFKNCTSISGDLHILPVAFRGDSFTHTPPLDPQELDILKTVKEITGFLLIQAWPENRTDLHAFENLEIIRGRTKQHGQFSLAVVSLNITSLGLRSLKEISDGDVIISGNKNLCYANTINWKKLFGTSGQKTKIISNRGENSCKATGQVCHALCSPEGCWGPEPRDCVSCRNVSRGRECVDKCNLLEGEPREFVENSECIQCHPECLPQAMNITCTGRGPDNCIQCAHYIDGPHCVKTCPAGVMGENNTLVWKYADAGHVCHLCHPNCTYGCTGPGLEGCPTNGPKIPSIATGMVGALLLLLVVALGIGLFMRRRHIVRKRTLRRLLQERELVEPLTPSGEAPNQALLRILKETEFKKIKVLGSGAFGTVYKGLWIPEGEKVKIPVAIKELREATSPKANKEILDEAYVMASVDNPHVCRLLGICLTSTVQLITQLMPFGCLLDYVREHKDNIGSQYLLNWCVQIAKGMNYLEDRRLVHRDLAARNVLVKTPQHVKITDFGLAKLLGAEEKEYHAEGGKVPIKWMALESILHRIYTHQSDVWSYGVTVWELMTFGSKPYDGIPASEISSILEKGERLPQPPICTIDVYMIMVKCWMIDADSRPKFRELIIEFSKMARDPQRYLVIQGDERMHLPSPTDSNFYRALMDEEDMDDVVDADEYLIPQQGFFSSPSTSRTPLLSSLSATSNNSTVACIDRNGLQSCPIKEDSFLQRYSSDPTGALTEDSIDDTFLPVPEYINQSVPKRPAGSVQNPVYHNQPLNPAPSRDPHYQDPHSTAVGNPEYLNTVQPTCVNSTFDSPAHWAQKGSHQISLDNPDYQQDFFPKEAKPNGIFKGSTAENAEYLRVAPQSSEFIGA
Sequence of Left-right determination factor 2 (Homo sapiens) (O00292 whole entry, looked up): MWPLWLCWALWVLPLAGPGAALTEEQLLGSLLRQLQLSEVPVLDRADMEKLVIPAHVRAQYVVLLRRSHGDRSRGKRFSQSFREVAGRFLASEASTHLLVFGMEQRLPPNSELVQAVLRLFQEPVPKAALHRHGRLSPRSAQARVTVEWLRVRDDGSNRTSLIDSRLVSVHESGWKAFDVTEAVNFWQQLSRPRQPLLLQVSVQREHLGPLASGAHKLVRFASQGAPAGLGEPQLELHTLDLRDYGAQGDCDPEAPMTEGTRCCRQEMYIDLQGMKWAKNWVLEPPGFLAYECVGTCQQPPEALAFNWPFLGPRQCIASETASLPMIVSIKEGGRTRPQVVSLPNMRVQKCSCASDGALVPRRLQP
Sequence of Alpha-bungarotoxin (Bungarus multicinctus) (P60615 whole entry, looked up): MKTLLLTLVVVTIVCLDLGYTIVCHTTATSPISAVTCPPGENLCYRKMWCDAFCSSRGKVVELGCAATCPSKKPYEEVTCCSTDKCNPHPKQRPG
Sequence of Torsin-1A-interacting protein 1 (Homo sapiens) (Q5JTV8 whole entry, looked up): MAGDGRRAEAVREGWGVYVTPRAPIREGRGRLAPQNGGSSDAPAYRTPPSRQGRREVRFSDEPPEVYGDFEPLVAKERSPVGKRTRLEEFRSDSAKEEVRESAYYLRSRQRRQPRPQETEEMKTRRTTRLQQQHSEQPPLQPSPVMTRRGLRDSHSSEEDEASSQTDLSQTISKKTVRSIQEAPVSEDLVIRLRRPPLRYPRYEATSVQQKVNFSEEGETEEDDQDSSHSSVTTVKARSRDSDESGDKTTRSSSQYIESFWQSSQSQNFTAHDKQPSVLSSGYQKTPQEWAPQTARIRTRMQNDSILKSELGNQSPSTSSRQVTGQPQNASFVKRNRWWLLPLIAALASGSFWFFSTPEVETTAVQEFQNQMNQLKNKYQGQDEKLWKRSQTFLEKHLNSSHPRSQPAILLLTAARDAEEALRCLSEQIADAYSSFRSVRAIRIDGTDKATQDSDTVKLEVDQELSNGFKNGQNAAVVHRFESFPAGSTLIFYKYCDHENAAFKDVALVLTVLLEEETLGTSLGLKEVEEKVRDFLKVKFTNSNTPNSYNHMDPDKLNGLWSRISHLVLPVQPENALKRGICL
Sequence of Dickkopf-related protein 1 (Homo sapiens) (O94907 whole entry, looked up): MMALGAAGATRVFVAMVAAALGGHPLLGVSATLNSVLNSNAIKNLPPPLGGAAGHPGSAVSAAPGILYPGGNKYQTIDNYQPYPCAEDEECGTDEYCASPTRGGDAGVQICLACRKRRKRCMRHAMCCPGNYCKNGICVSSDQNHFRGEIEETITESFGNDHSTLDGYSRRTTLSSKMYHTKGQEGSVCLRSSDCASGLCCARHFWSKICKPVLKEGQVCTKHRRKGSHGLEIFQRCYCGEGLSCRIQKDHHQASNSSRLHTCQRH

On to `COc1cc(COC(C)=O)ccc1OC(C)=O`, for which the composite z-score in [1] was determined as 0.0968; in assay [2] it was 1.85; in [3] it was 0.285; in [5] it was 0.301; in [6], 0.578; in assay [7], 1.04. Besides, the composite z-score was determined as 0.505 in [8]; 1.17 in assay [9]; 0.47 in [10]; 0.793 in assay [11]; 0.44 in assay [13]; 0.434 in assay [14]. For the same molecule, the composite z-score in assay [15] is -0.156; in assay [16], 0.731; in assay [17], -0.093; in assay [18], -0.0878; in assay [19] it was 0.299; in assay [20] it was -0.0551. Also, the z-score in assay [4] is -0.309 (inactive); in assay [12], -0.785.
Take `[N-]=[N+]=NCc1ccccc1[C@@H]1OC(c2ccc(OCCCO)cc2)=N[C@]1(Cc1ccccc1)C(=O)NCC(O)CO` (stereo not given in full): the composite z-score in assay [1] was 0.62; in [2], 0.914; in assay [3], 0.956; in assay [5], 0.899; in assay [6], 0.0871; in [7] it was -0.519. Also, the composite z-score in assay [8] was -1.19; in assay [9] it was -0.889; in [10] it was 0.68; in [11] it was -0.0042; in assay [13], -0.559; in assay [14] it was 0.168. Besides, the composite z-score came out at 0.305 in assay [15]; 0.262 in assay [16]; 0.559 in assay [17]; 1.99 in [18]; 1.95 in assay [19]; 2.68 in assay [20]. Moreover, the z-score in [4] is 0.371 (inactive); in [12] it was -1.16.
Take `COC(=O)[C@@]1(Cc2ccc(F)cc2)[C@H]2c3cc(C(=O)N(C)C)n(Cc4cc(F)c(F)c(F)c4)c3C[C@H]2CN1C(=O)c1ccccc1`: the composite z-score was 0.931 in assay [1]; 0.9 in assay [2]; 1.19 in [3]; 1.16 in assay [5]; 0.744 in [6]; -0.024 in assay [7]. In addition, the composite z-score is 1.08 in [8]; -0.85 in [9]; 0.529 in assay [10]; 1.32 in assay [11]; -0.323 in assay [13]; 1.6 in [14]. In addition, the composite z-score amounted to 1.01 in assay [15]; 0.245 in [16]; 0.566 in [17]; 2.27 in assay [18]; 1.16 in [19]; 1.17 in assay [20]. Further, the z-score in assay [4] is -1.91 (inactive); in [12], -2.75.
Turning to `C=C(C)[C@@H]1CC=C(C(O)C2C=CC3C(=O)N(C)C(=O)C3N2Nc2ccccc2)CC1` (stereo not given in full), the composite z-score in [1] stood at 0.433; in [2] it was 0.344; in assay [3] it was 0.581; in assay [5] it was 1.03; in assay [6], 1.03; in assay [7], 0.928. For the same molecule, the composite z-score was 1.42 in assay [8]; 1.11 in assay [9]; 1.43 in assay [10]; 1.35 in assay [11]; 0.658 in assay [13]; -0.27 in assay [14]. In addition, the composite z-score is -0.74 in assay [15]; 0.0004 in [16]; -0.142 in assay [17]; -0.144 in assay [18]; 0.296 in assay [19]; 0.429 in [20]. Besides, the z-score was 1.98 (inactive) in assay [4] and -0.626 in [12].
Turning to `CC(C)NC(=O)[C@@H]1c2ccccc2C(=O)N(C2Cc3ccccc3C2)[C@H]1c1ccc(CO)cc1`, the composite z-score was 0.959 in assay [1]; 0.172 in assay [2]; 0.749 in assay [3]; 0.16 in [5]; 0.726 in assay [6]; -0.477 in [7]. For the same molecule, the composite z-score was 0.0389 in assay [8]; -0.224 in assay [9]; 0.175 in [10]; 1.41 in [11]; 0.25 in assay [13]; 0.344 in [14]. Also, the composite z-score is -0.225 in assay [15]; 0.0142 in [16]; -0.366 in assay [17]; -0.449 in assay [18]; 0.724 in assay [19]; 0.399 in assay [20]. The z-score in assay [4] is -0.535 (inactive); in assay [12], -1.31.
In the case of `O=C1NC(=O)C2C1C=CC(C(O)c1cccs1)N2Nc1ccc(Cl)cc1Cl` (stereo not given), the composite z-score in assay [1] was 1; in assay [2], 0.82; in assay [3] it was 1.03; in [5], 0.438; in assay [6], -1.21; in assay [7], -0.893. Also, the composite z-score in assay [8] was -0.375; in [9] it was -0.456; in [10], 1.03; in [11], -1.16; in assay [13], -0.824; in assay [14], 0.0484. In addition, the composite z-score was 0.243 in [15]; -0.212 in assay [16]; 0.0278 in [17]; -0.774 in assay [18]; 1.89 in [19]; -0.779 in [20]. The figures for the z-score in [4] and in assay [12] were 0.569 (inactive) and -0.153, respectively.
In the case of `CCCC[C@H]1OB(O)C[C@H]2C1=C(COC)C[C@H]1C(=O)N(C)C(=O)[C@H]12`, the composite z-score in assay [1] was 0.0079; in assay [2], -0.252; in assay [3], -0.599; in [5] it was 0.486; in assay [6] it was -0.0431; in [7] it was 0.12. For the same molecule, the composite z-score came to 0.564 in assay [8]; 0.281 in assay [9]; 0.687 in assay [10]; 0.343 in assay [11]; 0.358 in [13]; 0.223 in assay [14]. For the same molecule, the composite z-score in [15] was -0.596; in [16] it was -0.152; in assay [17] it was -0.0626; in [18], -0.0496; in [19], -0.321; in [20], 1.16. Besides, the figures for the z-score in assay [4] and in assay [12] were 0.377 (inactive) and -0.918, respectively.
Turning to `C=C[C@H](CO[Si](CC)(CC)CC)N(Cc1ccc(OC(C)=O)c(OC)c1)S(=O)(=O)c1ccc(Br)cc1`, the composite z-score in [1] was 0.609; in assay [2], 0.964; in assay [3] it was 0.471; in assay [5], 0.365; in assay [6] it was 0.443; in assay [7], 0.275. The composite z-score is 0.465 in [8]; 0.0558 in assay [9]; 1.1 in [10]; 1.15 in [11]; 0.537 in assay [13]; 1.41 in assay [14]. For the same molecule, the composite z-score was 0.67 in assay [15]; 0.101 in [16]; -0.057 in assay [17]; 0.0481 in assay [18]; 1.12 in assay [19]; 1.23 in [20]. In addition, the z-score was -0.0534 (inactive) in assay [4] and -3.27 in assay [12].
